# High-throughput results: PubChem, National Center for Advancing Translational Sciences (NCATS)
# L3MBTL1 block: blocks human L3MBTL1. actives 0.66% (n = 230,000). Potency, µM (titrated, usually from 57.1 µM), inactives show at the highest dose activity, negative = inhibition, actives largely listed as inhibitors. Q9Y468. AlphaScreen L3MBTL1–H3K9me1 peptide binding. AID 485360; note: % is set by controls: 0 for no effect and ±100 for the full control effect; nearly all actives have a fitted effect of over 60% in size
# Target sequence (Q9Y468 whole entry, looked up): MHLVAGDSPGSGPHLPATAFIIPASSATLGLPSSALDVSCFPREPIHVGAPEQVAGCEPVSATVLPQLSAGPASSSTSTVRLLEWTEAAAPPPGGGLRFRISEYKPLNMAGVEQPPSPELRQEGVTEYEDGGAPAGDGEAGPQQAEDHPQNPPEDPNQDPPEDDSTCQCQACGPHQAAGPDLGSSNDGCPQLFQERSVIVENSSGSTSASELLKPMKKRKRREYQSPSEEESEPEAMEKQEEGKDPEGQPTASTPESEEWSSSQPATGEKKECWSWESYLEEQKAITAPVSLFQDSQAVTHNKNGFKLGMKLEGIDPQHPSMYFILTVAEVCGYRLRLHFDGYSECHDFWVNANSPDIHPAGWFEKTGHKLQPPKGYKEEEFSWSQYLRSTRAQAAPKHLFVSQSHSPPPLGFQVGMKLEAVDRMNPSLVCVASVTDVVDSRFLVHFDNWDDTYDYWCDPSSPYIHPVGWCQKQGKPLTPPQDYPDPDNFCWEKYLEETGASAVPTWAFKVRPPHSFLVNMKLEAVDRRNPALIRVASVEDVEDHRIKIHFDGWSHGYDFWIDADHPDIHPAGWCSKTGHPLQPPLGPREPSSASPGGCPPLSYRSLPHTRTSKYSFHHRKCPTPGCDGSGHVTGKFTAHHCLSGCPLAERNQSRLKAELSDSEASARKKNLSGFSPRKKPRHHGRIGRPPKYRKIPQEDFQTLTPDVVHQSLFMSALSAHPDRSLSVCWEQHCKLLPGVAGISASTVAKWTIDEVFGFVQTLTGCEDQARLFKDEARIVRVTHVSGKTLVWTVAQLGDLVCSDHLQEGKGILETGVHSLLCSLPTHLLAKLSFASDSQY
#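 AlphaScreen proximity signal between nickel-chelate acceptor and streptavidin donor beads (final 10 ug/mL) reports binding of 50 nM L3MBTL1 to 75 nM biotin-H3 K9me1 peptide; complex incubated with compounds 30 min at room temperature; cefsulodin titration as control.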
# G9a block: inhibitors of human histone lysine methyltransferase G9a. G9a H3K9 monomethylation, AlphaScreen, 2 h. AID 504332. actives 8.8% (n = 350,000). Potency, µM (doses to about 102 µM), without a hit: top-dose activity, negative = inhibition, actives largely listed as inhibitors. Q96KQ7; note: % is set by controls: 0 for no effect and ±100 for the full control effect; nearly all actives have a fitted effect of over 75% in size
#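 Methyltransferase reactions run at room temperature for 2 h (20 nM enzyme, 500 nM biotin-H3K9 peptide, 20 uM SAM) after a 15 min compound preincubation; product detected by AlphaScreen beads and anti-H3K9me1 antibody.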
# JMJD2A Tudor: inhibitors of human JMJD2A Tudor domain; AlphaScreen JMJD2A-Tudor / H3K4me3 peptide binding; Potency, µM (doses to about 114 µM), for the others: top-dose activity change, negative = inhibition, usual class: inhibitors; actives 4.4% (n = 390,000); note: % is set by controls: 0 for no effect and ±100 for the full control effect; nearly all actives have a fitted effect of over 50% in size
# HP1b binding inh: blocks HP1-beta chromodomain binding to methylated histone tails; AlphaScreen HP1-beta / biotin-H3K9me3 peptide binding; Potency, µM (doses to about 114 µM), for the others: at the highest dose activity change, negative = inhibition, actives largely listed as inhibitors; actives 0.56% (n = 390,000); AID 540317; note: nearly all actives have a fitted effect of over 70% in size
#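 HP1-beta protein (50 nM final) preincubated 30 min at room temperature with biotinylated H3(1-18)K9me3 peptide (50 nM) in PBS pH 7.4, 0.01% Tween-20, then compound added for 30 min. AlphaScreen streptavidin donor/nickel chelate acceptor beads (10 ug/mL final), 30 min dark, luminescence read.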
# Sfp inh: blocks B. subtilis Sfp PPTase activity. Q9F4F7. Biochemical Sfp PPTase activity, qHTS. Potency, µM, for inactives: largest response in the series, negative = inhibition, most hits filed as inhibitors. actives 3.5% (n = 310,000). AID 1490;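 note: the enzyme is Sfp with the accession as filed and its product quenches rhodamine fluorescence; 0% = enzyme reaction without inhibitor and -100% = no enzyme wells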
#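 Sfp 15 nM + cpd, 15 min RT; start w/ rhodamine-CoA 5 uM, BHQ-2-YbbR 12.5 uM (final); 50 mM Hepes pH 7.6, 10 mM MgCl2, 0.01% NP-40, 0.01% BSA; read 525/598 nm at 0 and 30 min.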
# BAZ2B inh: BAZ2B (human) inhibition; Q9UIF8; AlphaScreen BAZ2B-H3K14Ac peptide displacement; Potency, µM (titrated, usually from 114 µM), for the others: top-dose activity change, negative = inhibition, hits mostly inhibitors; actives 4.4% (n = 360,000); note: % is set by controls: 0 for no effect and ±100 for the full control effect; nearly all actives have a fitted effect of over 60% in size
#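 Compounds, titrated to a top concentration of 110 uM, were incubated 30 min at room temperature with preformed BAZ2B/acetyl-K14 H3 peptide complex (50 nM each). Proximity signal was measured by AlphaScreen after 20 min with beads.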
# An asterisk follows results filed as active; ? = inconclusive; nt = no result given; [ ] = another dose, or the depositor's remark. Only some compounds are listed: those with a hit (about 12% of all), similar ones and a draw of the others. Calls come from the whole dose curve; as a rule, active = well fitted curve in the direction sought with a large enough effect; inconclusive = small, poorly fitted or top-dose-only effect, or another doubt; inactive = no such curve, though single readings can be large; an effect the other way counts as inactive or inconclusive. Potency is the fitted concentration of half-maximal effect.
SMILES,L3MBTL1 block,G9a block,JMJD2A Tudor,HP1b binding inh,Sfp inh,BAZ2B inh
COc1ccc(C2Nc3ccccc3C(=O)N2Cc2ccccc2)cc1COc1cccc(Cl)c1 (stereo not given),nt,nt,-3%,nt,nt,nt
C/C(=N\Nc1ccccn1)c1ccc(S(=O)(=O)NCc2ccco2)cc1,-19%,-14%[59 µM],-30%[57.1 µM],?,-3%,50µM*
O=c1cc(CCl)nc2sc3ccccc3n12,?,?,50µM*,-14%,13%,50µM*
O=C(Nc1ccc(Nc2ccccc2)cc1)c1ccc(Cl)c([N+](=O)[O-])c1,-25%,nt,50µM*,?,3%,40µM*
Cc1c(C(=O)Nc2ccncc2)sc2nc(-c3ccc(F)cc3)cn12,9%,40µM*,-13%,44%,-15%,-3%
O=C1/C(=C/C=C/c2ccco2)SC(=S)N1NS(=O)(=O)c1ccccc1,nt,3.2µM*,3.5µM*,10µM*,13µM*,7.1µM*
Cc1nn2c(=O)cc(COC(=O)c3cccs3)nc2s1,nt,10%[59 µM],-16%,-17%,nt,-13%
N#CCCN(C(=O)COC(=O)C12CC3CC(CC(O)(C3)C1)C2)c1ccc(F)cc1,5%,1.4µM*,-5%,19%,nt,13%
CN(C)c1ncc2nc(CCc3ccccc3)c(=O)n(Cc3ccc(F)cc3)c2n1,nt,-3%[12.7 µM],nt,nt,?,nt
Cn1c(=O)n(Cc2ccccc2)c(=O)c2c1nc1n2CCCN1CCc1ccccc1,nt,50µM*,?,?,-7%,?
C/C(=N\N1CCN(c2ccc(Cl)cc2)CC1)c1ccco1,-13%,?,-1%,22%,-1%,?
O=C(CNC(=O)c1ccc(Cl)cc1)NCCCn1ccnc1,-8%,-37%,7%[57.1 µM],19%,7%,79µM*
CN(Cc1ccno1)C(=O)CC1C(=O)NCCN1CC(c1ccccc1)c1ccccc1 (stereo not given),-10%,?,-11%,36%,1%,-11%
O=C(O)c1cccc(NC(=S)N/N=C/c2ccccn2)c1,20µM*,50µM*,25µM*,14%,-14%,3.5µM*
O=C1c2cccc3c([N+](=O)[O-])ccc(c23)C(=O)N1O,nt,?,?,14%,-21%,50µM*
COc1ccc(NC2CCCN(C(=O)CCN3Cc4ccccc4C3=O)C2)cc1 (stereo not given),nt,16%[59 µM],-25%,5%,14%,-11%
Cc1ccc(N=C2NC(=O)/C(=C/C=C/c3ccco3)S2)cc1,?,11µM*,35µM*,?,?,16µM*
CSc1ccccc1OCc1cc(C(=O)N(C)Cc2ccc(C)o2)no1,nt,50µM*,-28%,-9%,20µM*,-24%
O=C1CC(=O)CC(c2ccco2)C1,nt,-41%[12.7 µM],-27%,5%,24%,-28%
C[N+]1(CC(=O)OC2CCCCCCCCCCC2)CCCC1,nt,?,?,10%,0%,-7%
CC1CCC(=NNS(=O)(=O)c2ccc([N+](=O)[O-])cc2)CC1 (stereo not given),nt,nt,-15%,0%,nt,nt
C=CC1=C2C=C(C3CC3)N(c3ccc(OC)cc3)C=C2C(=O)C(C)(OC(=O)c2ccco2)C1=O (stereo not given),nt,nt,nt,nt,5%,nt
Cc1ccnc(Sc2ccc([N+](=O)[O-])cc2[N+](=O)[O-])n1,nt,-45%[59 µM],-36%,-11%,7%,?
